# Results: PubChem BioAssay
# Where “and” joins values, the source holds several entries; their conditions need not be identical. Equal values may be shown once. Calls of active or inactive are those of the source. Cut-off read from the data, not from the text of the source, unless noted: active = inhibition above about 80%; inactive = the rest.
# Columns and labels:
# [1] = LFS_MB_P medulloblastoma growth inhibition, cell-based, chromothripsis tumors, cisplatin or BGB combos (AID 1671449); details: LFS_MB_P medulloblastoma cells;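 note: cells exposed for 96 hours; 0% = vehicle DMSO and 100% = killing by high DMSO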
# [2] = HDN33 neuroblastoma growth inhibition, cell-based, chromothripsis tumors, cisplatin or BGB combos (AID 1671450); details: HDN33 neuroblastoma cells, stronger effect = higher value;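 note: cells exposed to compound for four days; 0% = vehicle DMSO and 100% = cell killing by high DMSO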
# [3] = ICB984 medulloblastoma cell growth inhibition, synergistic combos for chromothripsis tumors, cisplatin or BGB combos (AID 1671451; call rule not given here;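 note: cells exposed for 96 hours before readout; 0% = vehicle DMSO and 100% = killing by high DMSO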); details: ICB984 medulloblastoma cells, drug combinations, stronger effect = higher value
# [4] = LFS_MB_1R medulloblastoma cell growth inhibition, synergistic combos for chromothripsis tumors, cisplatin or BGB combos (AID 1671452); details: LFS_MB_1R medulloblastoma cells, stronger effect = higher value;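 note: cells exposed for 96 hours before readout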
# [5] = HTB85 osteosarcoma cell growth inhibition, synergistic combos for chromothripsis tumors, BGB or cisplatin IC20 combos (AID 1671453); details: HTB85 osteosarcoma cells, drug combinations, stronger effect = higher value;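 note: cells exposed for 96 hours before readout; 0% = vehicle DMSO and 100% = high DMSO killing control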
# [6] = CRL2098 osteosarcoma cell growth inhibition, synergistic combos for chromothripsis tumors, BGB or cisplatin IC20 combos (AID 1671454); details: CRL2098 osteosarcoma cells, drug combinations, stronger effect = higher value;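 note: cells exposed for 96 h before readout; 0% = vehicle DMSO and 100% = killing by high DMSO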
# [7] = HD-MB03 medulloblastoma cell growth inhibition, synergistic combos for chromothripsis tumors, BGB or cisplatin IC20 combos (AID 1671455; in the data active = inhibition above about 83%;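 note: 0% = vehicle DMSO and 100% = high DMSO as cytotoxic control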); details: HD-MB03 medulloblastoma cells, stronger effect = higher value
# [8] = UWB1.289 ovarian carcinoma cell growth inhibition, synergistic combos for chromothripsis tumors, BGB or cisplatin combos (AID 1671456); details: UWB1.289 ovarian carcinoma cells, stronger effect = higher value;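 note: cells exposed to compound for four days; 0% = vehicle DMSO and 100% = killing by high DMSO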
# [9] = LFS_MB_2R medulloblastoma cell growth inhibition, synergistic combos for chromothripsis tumors, cisplatin combos (AID 1671457); details: LFS_MB_2R medulloblastoma cells, stronger effect = higher value;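 note: cells exposed to compound for four days before readout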
# [10] = MDA-MB-436 breast carcinoma cell growth inhibition, synergistic combos for chromothripsis tumors, BGB or cisplatin combos (AID 1671458; call rule not given here;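 note: cells exposed for 96 hours; 0% = vehicle DMSO and 100% = killing by high DMSO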); details: MDA-MB-436 breast carcinoma growth inhibition, drug combinations, stronger effect = higher value
# [11] = UWB1.289_BRCA1 ovarian cancer growth, cell-based, BGB or cisplatin combinations (AID 1671459); details: UWB1.289 BRCA1 ovarian carcinoma, drug combinations, stronger effect = higher value
# [12] = human astrocyte viability loss, single and combined drugs, cytotoxicity control for chromothriptic childhood tumor combination screen, cell-based, BGB or cisplatin IC20 combos (AID 1671460); details: Human astrocytes, drug combinations, stronger effect = higher value;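 note: cells exposed to compounds for 96 hours before viability readout; 0% = vehicle and 100% = killing control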
# [13] = growth inhibition of BT084 medulloblastoma cells, cell-based, ICGC_MB145, cisplatin and BGB IC40 combos (AID 1671461); details: drug combinations, stronger effect = higher value;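 note: cells exposed to drugs for 96 hours; 0% = vehicle DMSO and 100% = high DMSO full killing control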
# [14] = growth inhibition of RCMB18 medulloblastoma cells, cell-based, cisplatin and BGB IC40 combos (AID 1671462); details: stronger effect = higher value;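 note: cells exposed to compound for four days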
# [15] = growth inhibition of CRL1545 osteosarcoma cells, cell-based, cisplatin and BGB IC20 combos (AID 1671464); details: stronger effect = higher value;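 note: cells exposed to compound for 96 hours before readout; 0% = vehicle DMSO and 100% = high DMSO killing control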
# [16] = at 0.5 µM, stronger effect = higher value
# [17] = measured here: combination with BGB IC20, at 0.005 µM
# [18] = measured here: combination with BGB IC40, at 0.005 µM
# [19] = measured here: combination with BGB IC40, at 0.05 µM
# [20] = measured here: combination with cisplatin, at 0.5 µM, stronger effect = higher value
# [21] = measured here: combination with cisplatin, at 5 µM, stronger effect = higher value
# [22] = measured here: with BGB IC20 combination, at 0.5 µM
# [23] = measured here: with cisplatin IC20 combination, at 0.5 µM
# [24] = measured here: 5 uM single agent, at 5 µM
# [25] = measured here: combination with cisplatin, at 0.5 µM
# [26] = measured here: combination with cisplatin, at 5 µM
# [27] = measured here: with BGB IC20, at 0.5 µM
# [28] = measured here: with BGB IC20, at 5 µM
# [29] = measured here: with cisplatin IC20, at 0.5 µM
# [30] = measured here: with cisplatin IC20, at 5 µM
# [31] = measured here: combination with BGB at IC20, at 0.5 µM
# [32] = measured here: combination with cisplatin at IC20, at 0.5 µM
# [33] = measured here: combo with BGB at IC20, at 0.5 µM
# [34] = measured here: combo with cisplatin at IC20, at 0.5 µM
# [35] = measured here: inhibition with BGB combination, at 0.05 µM
# [36] = measured here: inhibition with cisplatin combination, at 0.05 µM
# [37] = measured here: BGB combination, at 0.5 µM
# [38] = measured here: BGB combination, at 5 µM
# [39] = measured here: cisplatin combination, at 0.5 µM
# [40] = measured here: cisplatin combination, at 5 µM
# [41] = BGB combination, concentration series, at 5 µM
# [42] = cisplatin combination, concentration series, at 5 µM
# [43] = measured here: combo with BGB IC20, at 0.5 µM
# [44] = measured here: combo with cisplatin IC20, at 0.5 µM
# [45] = cisplatin combination, at 0.5 µM
# [46] = measured here: BGB IC40 combination 0.05 uM, at 0.05 µM
smiles,measurement,setting,value
O=c1[nH]c(=S)[nH]c(/N=C/c2ccccc2)c1N=Cc1ccccc1,inhibition,[1]; [16],10.8% (inactive) and -1.11% (inactive)
same,inhibition,[1]; [17],7.44% and 1.3%
same,inhibition,[1]; [18],-16.5% and -26.2%
same,inhibition,[1]; [19],0.419% and 2.63%
same,inhibition,[1]; [20],24.4% and -35.7%
same,inhibition,[1]; [21],-12.6% and -19.3%
same,inhibition,"[2]; BGB combo, at 5 µM",-34% and -42.2%
same,inhibition,[2]; at 0.5 µM,-32.1% (inactive) and -19.5% (inactive)
same,inhibition,"[2]; cisplatin combo, at 5 µM",-21.4% and -48.2%
same,inhibition,[2]; [22],-30.4% and -16.3%
same,inhibition,[2]; [23],-42.2% and -15.7%
same,inhibition,"[2]; single agent, at 5 µM",-37.4% and -37%
same,inhibition,"[3]; BGB IC20 combo, at 0.005 µM",1.63% and -15.3%
same,inhibition,"[3]; BGB IC40 combo, at 0.005 µM",-50.4% and 4.14%
same,inhibition,"[3]; BGB IC40 combo, at 0.05 µM",-19.4% and -32.8%
same,inhibition,[3]; at 0.5 µM,-11.2% (inactive) and -6.96% (inactive)
same,inhibition,"[3]; cisplatin combo, at 0.05 µM",-22.8% and -39.7%
same,inhibition,"[3]; cisplatin combo, at 0.5 µM",-24.4% and 3.72%
same,inhibition,"[3]; cisplatin combo, at 5 µM",-19.7% and -8.53%
same,inhibition,[3]; [24],-28.4% and -9.24%
same,inhibition,[4]; at 0.5 µM,-24.3% (inactive) and -5.83% (inactive)
same,inhibition,[4]; [19],-16.1% and -5.8%
same,inhibition,[4]; [25],-52.1% and -29.6%
same,inhibition,[4]; [26],-67.9% and -16.8%
same,inhibition,[5]; at 0.5 µM,-24.2% (inactive) and -31.7% (inactive)
same,inhibition,[5]; [27],-36.7% and -29.2%
same,inhibition,[5]; [28],-72.3% and -10.6%
same,inhibition,[5]; [29],-17.7% and -30.3%
same,inhibition,[5]; [30],-46.1% and -5.16%
same,inhibition,"[5]; single agent, at 5 µM",-26.4% and -23.9%
same,inhibition,[6]; at 0.5 µM,-71.1% (inactive) and -62.3% (inactive)
same,inhibition,[6]; [31],-91.5% and -60.8%
same,inhibition,[6]; [32],-66.2% and -85.1%
same,inhibition,[7]; at 0.5 µM,-16.3% (inactive) and -12.6% (inactive)
same,inhibition,[7]; [33],-14.6% and -13.1%
same,inhibition,[7]; [34],-24.1% and -18.2%
same,inhibition,[8]; at 0.5 µM,-10.1% (inactive) and -11.6% (inactive)
same,inhibition,[8]; [35],-8.71% and -6.64%
same,inhibition,[8]; [36],-18.2% and -17.6%
same,inhibition,[9]; at 0.5 µM,-2.17% (inactive) and -7.03% (inactive)
same,inhibition,[9]; [25],4.09% and -15.4%
same,inhibition,[9]; [26],-75.4% and -34.5%
same,inhibition,[10]; at 0.5 µM,-13.4% (inactive) and -8.5% (inactive)
same,inhibition,[10]; [37],-4.77% and -3.51%
same,inhibition,[10]; [38],-0.125% and 9.68%
same,inhibition,[10]; [39],-26% and -20.1%
same,inhibition,[10]; [40],-13.5% and -24.6%
same,inhibition,[11]; [41],-20.1% and -21%
same,inhibition,[11]; at 0.5 µM,-11.1% (inactive) and -17.6% (inactive)
same,inhibition,[11]; [42],-0.543% and -15.8%
same,inhibition,[12]; at 0.5 µM,-14.7% (inactive) and -11.3% (inactive)
same,inhibition,[12]; [43],-6.75% and -6.18%
same,inhibition,[12]; [44],-39.7% and -17.5%
same,inhibition,[13]; at 0.5 µM,-0.252% (inactive) and 5.93% (inactive)
same,inhibition,[13]; [45],-5.14% and -7.54%
same,inhibition,"[13]; cisplatin combination, at 5 µM",-2.96% and -198%
same,inhibition,[13]; [46],11.6% and -6.05%
same,inhibition,"[13]; single agent, at 5 µM",-8.91% and -10.5%
same,inhibition,[14]; at 0.5 µM,-27.2% (inactive) and -2.36% (inactive)
same,inhibition,"[14]; cisplatin combo, at 5 µM",-73.6% and -65.6%
same,inhibition,"[14]; measured here: BGB IC40 combination, at 0.05 µM",-4.14% and 6.35%
same,inhibition,[14]; [25],-76.9% and 2.66%
same,inhibition,"[14]; single agent, at 5 µM",-10.2% and -0.506%
same,inhibition,[15]; at 0.5 µM,-63.6% (inactive) and -4.77% (inactive)
same,inhibition,[15]; [22],-46.4% and -22.1%
same,inhibition,[15]; [23],-76% and 2.34%
same,inhibition,"[15]; single agent, at 0.05 µM",-68.7% and -41.2%
same,inhibition,"[15]; single agent, at 5 µM",-27.1% and -36.4%
CC1CNC(=O)NC1=O (stereo not drawn),inhibition,[1]; [16],-30.6% (inactive)
same,inhibition,[1]; [17],-22%
same,inhibition,[1]; [18],-7.63%
same,inhibition,[1]; [19],-15.7%
same,inhibition,[1]; [20],-39.2%
same,inhibition,[1]; [21],-13.3%
same,inhibition,"[2]; BGB combo, at 5 µM",-40.2%
same,inhibition,[2]; at 0.5 µM,-17.3% (inactive)
same,inhibition,"[2]; cisplatin combo, at 5 µM",-24%
same,inhibition,[2]; [22],-4.75%
same,inhibition,[2]; [23],-15.4%
same,inhibition,"[2]; single agent, at 5 µM",2.08%
same,inhibition,"[3]; BGB IC20 combo, at 0.005 µM",-33.2%
same,inhibition,"[3]; BGB IC40 combo, at 0.005 µM",-36.3%
same,inhibition,"[3]; BGB IC40 combo, at 0.05 µM",-20.7%
same,inhibition,[3]; at 0.5 µM,-43.5% (inactive)
same,inhibition,"[3]; cisplatin combo, at 0.05 µM",-20.7%
same,inhibition,"[3]; cisplatin combo, at 0.5 µM",-62.7%
same,inhibition,"[3]; cisplatin combo, at 5 µM",-40.7%
same,inhibition,[3]; [24],-37.5%
same,inhibition,[4]; at 0.5 µM,-30.6% (inactive)
same,inhibition,[4]; [19],-35.2%
same,inhibition,[4]; [25],5.53%
same,inhibition,[4]; [26],23.2%
same,inhibition,[5]; at 0.5 µM,-31.7% (inactive)
same,inhibition,[5]; [27],-55.6%
same,inhibition,[5]; [28],-9.18%
same,inhibition,[5]; [29],-36.4%
same,inhibition,[5]; [30],-7.78%
same,inhibition,"[5]; single agent, at 5 µM",-19.6%
same,inhibition,[6]; at 0.5 µM,-81.6% (inactive)
same,inhibition,[6]; [31],-71.8%
same,inhibition,[6]; [32],-130%
same,inhibition,[7]; at 0.5 µM,7.56% (inactive)
same,inhibition,[7]; [33],12%
same,inhibition,[7]; [34],16.9%
same,inhibition,[8]; at 0.5 µM,-15.4% (inactive)
same,inhibition,[8]; [35],-40%
same,inhibition,[8]; [36],-20.8%
same,inhibition,[9]; at 0.5 µM,-25.2% (inactive)
same,inhibition,[9]; [25],-28%
same,inhibition,[9]; [26],-26.8%
same,inhibition,[10]; at 0.5 µM,-18.9% (inactive)
same,inhibition,[10]; [37],-18.5%
same,inhibition,[10]; [38],-17.9%
same,inhibition,[10]; [39],-32%
same,inhibition,[10]; [40],-4.6%
same,inhibition,[11]; [41],1.37%
same,inhibition,[11]; at 0.5 µM,-11% (inactive)
same,inhibition,[11]; [42],10.9%
same,inhibition,[12]; at 0.5 µM,12.2% (inactive)
same,inhibition,[12]; [43],9.11%
same,inhibition,[12]; [44],12%
same,inhibition,[13]; at 0.5 µM,-12.5% (inactive)
same,inhibition,[13]; [45],-19.5%
same,inhibition,"[13]; cisplatin combination, at 5 µM",-47.1%
same,inhibition,[13]; [46],-27%
same,inhibition,"[13]; single agent, at 5 µM",-16.6%
same,inhibition,[14]; at 0.5 µM,-12% (inactive)
same,inhibition,"[14]; cisplatin combo, at 5 µM",-15.1%
